Measurements published in PubChem BioAssay (Tox21).
Records with an inconclusive call do not appear. Calls of active or inactive are those of the source. Unless noted, calls follow the shape of the dose curve; as a rule, active = well fitted curve in the direction sought with a large enough effect in the repeat runs; inconclusive = weak or mixed curves; inactive = no such curve, though single readings can be large; an effect the other way counts as inactive or inconclusive.

What was measured:
[1] = qHTS assay to test for compound auto fluorescence at 535 nm (green) in HEK293 cells (AID 720680)
[2] = qHTS assay to test for compound auto fluorescence at 460 nm (blue) in HEK293 cell free culture (AID 720681); also: potency is read from the fitted curve at half-maximal effect
How it was run: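 Blue fluorescence (Ex 405/Em 460 nm, triamterene-equivalent) was read immediately after pin transfer of compound or DMSO into medium (DMEM, 10% FBS) without cells.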

[3] = qHTS assay to test for compound auto fluorescence at 535 nm (green) in HEK293 cell free culture (AID 720682)
How it was run: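 Using fluorescein as calibrant, autofluorescence was quantified at 485/535 nm in cell-free DMEM containing 10% FBS after pintool addition of compound or vehicle.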

[4] = qHTS assay to test for compound auto fluorescence at 590 nm (red) in HEK293 cell free culture (AID 720683)
How it was run: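 Red-channel autofluorescence of compounds in culture medium (DMEM, 10% FBS), no cells, measured at 540/590 nm. Rose Bengal sodium is the reference fluorophore for equivalence.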

[5] = qHTS assay to test for compound auto fluorescence at 590 nm (red) in HepG2 cell free culture (AID 720684)
How it was run: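 No cells present: MEM + 10% FBS only. Compound pinned in, red label read (540/590 nm). Activity = fluorescence equivalent to Rose Bengal sodium.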

[6] = qHTS assay to test for compound auto fluorescence at 460 nm (blue) in HepG2 cell free culture (AID 720685); also: potency is read from the fitted curve at half-maximal effect
How it was run: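 Cell-free plates of MEM plus 10% FBS received 23 nL compound or DMSO vehicle; blue-channel (405/460 nm) intensity scored against triamterene as reference fluorophore.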

[7] = qHTS assay to identify small molecule antagonists of the glucocorticoid receptor (GR) signaling pathway - cell viability counter screen (AID 720693); also: nearly all actives have a fitted effect of over 55% in size; also: potency is read from the fitted curve at half-maximal effect
[8] = qHTS assay for identifying genotoxic compounds that show differential cytotoxicity against isogenic chicken DT40 cell lines with known DNA damage response pathways - wild type cell line (AID 743012); also: nearly all actives have a fitted effect of over 60% in size; also: potency is read from the fitted curve at half-maximal effect
How it was run: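 Viability of DNA repair-proficient chicken DT40 cells was assessed by CellTiter-Glo luminescence following 40 h compound exposure at 37 C/5% CO2.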

[9] = qHTS assay for identifying genotoxic compounds that show differential cytotoxicity against isogenic chicken DT40 cell lines with known DNA damage response pathways - Rev3 mutant cell line (AID 743014); also: nearly all actives have a fitted effect of over 55% in size; also: potency is read from the fitted curve at half-maximal effect
[10] = qHTS assay for identifying genotoxic compounds that show differential cytotoxicity against isogenic chicken DT40 cell lines with known DNA damage response pathways - Rad54/Ku70 mutant cell line (AID 743015); also: nearly all actives have a fitted effect of over 60% in size; also: potency is read from the fitted curve at half-maximal effect
[11] = qHTS assay to identify small molecule antagonists of the androgen receptor (AR) signaling pathway - cell viability counter screen (AID 743033; also: nearly all actives have a fitted effect of over 45% in size; also: potency is read from the fitted curve at half-maximal effect)
[12] = qHTS assay to identify small molecule antagonists of the androgen receptor (AR) signaling pathway using the MDA cell line - cell viability counter screen (AID 743041; also: nearly all actives have a fitted effect of over 45% in size; also: potency is read from the fitted curve at half-maximal effect)
How it was run: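 Using the breast carcinoma line MDA-kb2 AR-luc, test chemicals were co-incubated with R1881 for 16 h; CellTiter-Fluor reagent, added at 15.5 h, provided a fluorescence measure of live cells.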

[13] = qHTS assay to test for compound auto fluorescence at 460 nm (blue) in HepG2 cells (AID 720687); also: potency is read from the fitted curve at half-maximal effect
How it was run: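 Blue-channel autofluorescence (Ex/Em 405/460 nm, triamterene-equivalent) was measured after 1 hr compound exposure at 37 C, 5% CO2. Cells were HepG2, plated overnight at 37 C in MEM plus 10% FBS.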

[14] = target: Glucocorticoid receptor (Homo sapiens) (UniProt P04150); assay: qHTS assay to identify small molecule agonists of the glucocorticoid receptor (GR) signaling pathway (AID 720691; active = well fitted activation curve with a large enough effect in the signal ratio in the repeat runs, not every such curve was filed as active; the % refers to the signal ratio; also: potency is read from the fitted curve at half-maximal effect); conditions: GR-bla HeLa, beta-lactamase reporter ratio, 18 h; activation: at 62.4 µM (top of the series)
How it was run: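 Compounds in DMSO, alongside positive controls, were added to GR-bla HeLa reporter cells and incubated 18 h at 37 C; GRE-driven beta-lactamase was detected by fluorescence after 2 h with FRET substrate at room temperature.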

[15] = target: Androgen receptor (Homo sapiens) (UniProt P10275); assay: qHTS assay to identify small molecule agonists of the androgen receptor (AR) signaling pathway using the MDA cell line (AID 743040; also: nearly all actives have a fitted effect of over 20% in size)
How it was run: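 Stable MMTV-luciferase reporter in MDA-kb2 cells; note the promoter carries GR as well as AR response elements. 16 h compound treatment, 37C, 0% CO2; ONE-Glo luminescence endpoint.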

[16] = target: Androgen receptor (Homo sapiens) (UniProt P10275); assay: qHTS assay to identify small molecule antagonists of the androgen receptor (AR) signaling pathway using the MDA cell line (AID 743042; also: nearly all actives have a fitted effect of over 55% in size)
How it was run: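 Antagonist mode: compounds plus R1881 agonist added to MDA-kb2 AR-luc cells, incubated 16 h at 37C. Luciferase reporter luminescence quantified, with multiplexed CellTiter-Fluor readout for cell viability.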

[17] = qHTS assay to test for compound auto fluorescence at 535 nm (green) in HepG2 cell free culture (AID 720686)
[18] = target: Glucocorticoid receptor (Homo sapiens) (UniProt P04150); assay: qHTS assay to identify small molecule antagonists of the glucocorticoid receptor (GR) signaling pathway (AID 720692; active = well fitted inhibition curve with a large enough effect in the signal ratio in the repeat runs, not every such curve was filed as active; the % refers to the signal ratio; also: potency is read from the fitted curve at half-maximal effect)
How it was run: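 In a 1536-well cell format, compounds were added 4 h after seeding GR-bla HeLa cells, together with dexamethasone at 5 nM final; reporter activity was measured by FRET-substrate fluorescence following 18 h at 37 C.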

[19] = target: Androgen receptor (Homo sapiens) (UniProt P10275); assay: qHTS assay to identify small molecule antagonists of the androgen receptor (AR) signaling pathway (AID 743035; active = well fitted inhibition curve with a large enough effect in the signal ratio in the repeat runs, not every such curve was filed as active; the % refers to the signal ratio)
How it was run: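 Reporter HEK293 cells were exposed to compounds and R1881 overnight (16 h, 37C); beta-lactamase activity was then quantified by FRET fluorescence.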

[20] = target: Androgen receptor (Homo sapiens) (UniProt P10275); assay: qHTS assay to identify small molecule agonists of the androgen receptor (AR) signaling pathway (AID 743036; active = well fitted activation curve with a large enough effect in the signal ratio in the repeat runs, with a control signal flat, not every such curve was filed as active; the % refers to the signal ratio)
How it was run: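 In this Tox21 qHTS, 2,000 HEK293 AR-bla cells per well were incubated with compounds for 16 h at 37C and 5% CO2. Fluorescence intensity was recorded 2 h after adding LiveBLAzer B/G FRET substrate at room temperature.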

Measured: Potency
Tags tell the direction and shape of the fitted curve or compound fluorescence and quenching.

Glucocorticoid receptor (Homo sapiens), sequence (P04150 whole entry, looked up): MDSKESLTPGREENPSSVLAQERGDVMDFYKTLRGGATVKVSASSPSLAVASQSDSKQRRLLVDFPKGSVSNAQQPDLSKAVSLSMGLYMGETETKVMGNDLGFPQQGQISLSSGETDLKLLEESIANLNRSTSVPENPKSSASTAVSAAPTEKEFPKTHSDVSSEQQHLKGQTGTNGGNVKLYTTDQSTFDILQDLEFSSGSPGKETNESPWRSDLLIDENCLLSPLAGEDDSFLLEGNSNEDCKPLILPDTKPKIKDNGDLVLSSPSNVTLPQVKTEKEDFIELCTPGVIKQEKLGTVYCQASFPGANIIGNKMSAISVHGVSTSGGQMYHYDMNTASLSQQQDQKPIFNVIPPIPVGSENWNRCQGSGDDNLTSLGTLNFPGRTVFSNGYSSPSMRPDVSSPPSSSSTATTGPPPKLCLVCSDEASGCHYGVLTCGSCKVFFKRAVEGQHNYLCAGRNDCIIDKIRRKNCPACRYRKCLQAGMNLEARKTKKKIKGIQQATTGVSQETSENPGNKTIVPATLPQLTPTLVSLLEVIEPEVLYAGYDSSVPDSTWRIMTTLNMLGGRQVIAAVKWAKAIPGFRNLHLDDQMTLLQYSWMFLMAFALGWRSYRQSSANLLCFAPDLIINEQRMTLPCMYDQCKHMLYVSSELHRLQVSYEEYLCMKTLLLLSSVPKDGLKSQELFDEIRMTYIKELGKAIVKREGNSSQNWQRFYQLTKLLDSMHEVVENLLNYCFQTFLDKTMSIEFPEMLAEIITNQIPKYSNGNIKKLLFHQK
Androgen receptor (Homo sapiens), sequence (P10275 whole entry, looked up): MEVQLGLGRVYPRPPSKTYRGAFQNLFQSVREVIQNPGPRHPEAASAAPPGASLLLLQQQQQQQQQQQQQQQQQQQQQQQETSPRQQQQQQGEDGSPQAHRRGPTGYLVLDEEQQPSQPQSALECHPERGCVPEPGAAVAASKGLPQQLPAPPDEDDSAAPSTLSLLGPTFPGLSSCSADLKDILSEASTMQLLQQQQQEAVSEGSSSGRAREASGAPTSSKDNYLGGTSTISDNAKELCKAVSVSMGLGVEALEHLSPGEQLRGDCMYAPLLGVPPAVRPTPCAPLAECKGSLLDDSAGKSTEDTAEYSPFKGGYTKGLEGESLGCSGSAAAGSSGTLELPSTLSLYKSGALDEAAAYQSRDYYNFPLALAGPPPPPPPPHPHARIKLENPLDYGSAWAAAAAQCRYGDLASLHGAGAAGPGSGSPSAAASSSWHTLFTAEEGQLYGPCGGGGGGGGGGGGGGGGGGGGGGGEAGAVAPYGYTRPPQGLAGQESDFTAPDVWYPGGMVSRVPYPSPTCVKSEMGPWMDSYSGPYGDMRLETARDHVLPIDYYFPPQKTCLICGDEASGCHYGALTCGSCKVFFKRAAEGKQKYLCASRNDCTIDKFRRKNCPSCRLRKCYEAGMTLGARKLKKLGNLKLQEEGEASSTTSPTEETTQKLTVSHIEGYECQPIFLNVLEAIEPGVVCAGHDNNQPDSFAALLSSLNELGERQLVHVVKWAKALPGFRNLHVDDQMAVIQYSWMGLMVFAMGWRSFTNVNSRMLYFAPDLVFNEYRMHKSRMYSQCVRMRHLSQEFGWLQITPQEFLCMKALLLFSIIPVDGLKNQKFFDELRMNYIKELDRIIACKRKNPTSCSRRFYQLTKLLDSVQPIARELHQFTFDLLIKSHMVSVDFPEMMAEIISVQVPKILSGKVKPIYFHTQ

CCC[CH2][Sn]([CH2]CCC)([CH2]CCC)[CH2]CCC
active: [7] 54.9 µM | [8] 7.7 µM | [9] 21.7 µM | [10] 8.63 µM | [11] 43.6 µM | [12] 61.1 µM
inactive: [1] | [2] | [3] | [4] | [5] | [6]

CCCCC(CC)COC(=O)OOC(C)(C)C (configuration not stated)
inactive: [1] | [2] | [3] | [4] | [5] | [6] | [13] | [7] | [10] | [11] | [12]

c1ccc2c(c1)cc1ccc3cccc4ccc2c1c34
inactive: [1] | [2] | [3] | [4] | [5] | [8] | [10] | [11]
active: [14] 25 µM [fluorescent]

N#Cc1c2ccccc2cc2ccccc12
active: [2] 2.51 µM | [6] 2.51 µM [fluorescent] | [13] 2.82 µM [fluorescent]
not listed: [8] | [9] | [14] | [17] | [18] | [19] | [20]
inactive: all other assays above

CCN(CC)CCN1C(=O)CN=C(c2ccccc2F)c2cc(Cl)ccc21
active: [8] 6.68 µM | [9] 13.3 µM | [10] 26.6 µM
not listed: [1] | [12] | [15] | [16] | [19] | [20]
inactive: all other assays above

CNN
not listed: [14] | [15] | [16] | [17] | [18] | [19] | [20]
inactive: all other assays above

CC[C@]1(O)CC[C@H]2[C@@H]3CCC4=CCCC[C@@H]4[C@H]3CC[C@@]21C
active: [18] 1.69 µM | [7] 3.01 µM | [8] 8.41 µM | [9] 9.44 µM | [10] 13.3 µM
not listed: [14] | [15] | [16] | [17] | [19] | [20]
inactive: all other assays above

CO/N=C(/C1=NOCCO1)c1ccccc1Oc1ncnc(Oc2ccccc2Cl)c1F
active: [8] 0.0306 µM | [9] 0.0544 µM | [10] 0.0153 µM | [11] 6.91 µM
inactive: [1] | [2] | [3] | [4] | [5] | [6] | [13] | [14] | [18]

S=C=Nc1ccccc1
not listed: [1]
inactive: all other assays above

C=C(C)C(=O)[O][Sn]([CH2]CCC)([CH2]CCC)[CH2]CCC
active: [7] 0.776 µM | [8] 0.486 µM | [9] 0.686 µM | [10] 0.545 µM | [11] 0.776 µM | [12] 1.93 µM
inactive: [1] | [2] | [3] | [4] | [5] | [6] | [13]

CCC(C)Nc1c([N+](=O)[O-])cc(C(C)(C)C)cc1[N+](=O)[O-] (configuration not stated)
not listed: [1] | [15] | [16] | [19] | [20]
inactive: all other assays above

O.O.O.O=C([O-])[C@H]([O-])[C@@H]([O-])C(=O)[O-].O=C([O-])[C@H]([O-])[C@@H]([O-])C(=O)[O-].[K+].[K+].[Sb+3].[Sb+3]
active: [10] 3.46 µM
inactive: [1] | [2] | [3] | [4] | [5] | [6] | [13] | [7] | [9] | [11]

[O-][Cl+3]([O-])([O-])O
not listed: [13] | [14] | [15] | [16] | [17] | [18] | [19] | [20]
inactive: all other assays above

CCC[CH2][Sn]([CH2]CCC)([O]C(C)=O)[O]C(C)=O
active: [18] 0.35 µM | [10] 30.9 µM
inactive: [1] | [2] | [3] | [4] | [5] | [6] | [13] | [7] | [12]

CCO/N=C(\CC)C1=C(O)CC(c2c(C)cc(C)cc2C)CC1=O (configuration not stated)
active: [8] 48.5 µM | [9] 51.4 µM | [10] 62.5 µM
not listed: [11] | [13] | [16] | [17] | [19] | [20]
inactive: all other assays above

C#CCO
not listed: [9] | [12] | [15] | [16] | [17] | [19] | [20]
inactive: all other assays above
